Screening results (PubChem BioAssay)
Only some compounds are listed: those with a hit (about 7% of all), similar ones and a draw of the others.
D3 ag – qHTS of D3 Dopamine Receptor Agonist: qHTS; D3R DiscoveRx beta-arrestin cells, luminescence, 90 min; max activation, %; 0.58% of 410,000 active; AID 652048, 2013; in the data active = max activation above about 30%; also: 0% is about no effect
Target sequence (P35462 whole entry, looked up): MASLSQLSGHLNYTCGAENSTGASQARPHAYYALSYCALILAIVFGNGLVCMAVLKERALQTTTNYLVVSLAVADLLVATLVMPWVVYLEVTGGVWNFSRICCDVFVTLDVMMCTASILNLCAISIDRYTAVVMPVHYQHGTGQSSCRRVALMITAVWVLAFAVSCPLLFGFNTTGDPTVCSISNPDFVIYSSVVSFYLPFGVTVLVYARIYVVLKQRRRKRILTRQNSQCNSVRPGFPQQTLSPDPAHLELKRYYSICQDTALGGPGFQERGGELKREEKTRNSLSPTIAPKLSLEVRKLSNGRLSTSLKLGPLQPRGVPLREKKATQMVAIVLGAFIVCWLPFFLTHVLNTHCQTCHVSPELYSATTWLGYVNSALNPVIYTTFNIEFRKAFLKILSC
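Agonist mode: compounds and dopamine controls were applied to plated cells for 90 min at 37 degrees C after an overnight attachment at 1500 cells/well. Luminescent read-out followed 30 - 60 minutes at room temperature with DiscoveRx detection reagent.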
DRD3 antagonist – qHTS of D3 Dopamine Receptor Antagonist: qHTS; D3R cells, DiscoveRx beta-arrestin luminescence, antagonist mode; active compounds read low; max response, negative = inhibition, %; 2.5% of 360,000 active; AID 652054, 2013; in the data active = max response below about -50%; inconclusive = no clear call, values can overlap the other calls; also: % is scaled to controls: 0 for no effect and ±100 for the full control effect
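Cells plated overnight at 1500 cells/well, then exposed to library compounds with dopamine controls for 90 minutes at 37 degrees C. DiscoveRx reagent added for 30–60 minutes at room temperature; luminescence read, quantitative HTS format.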
a7 integrin act – qHTS for Activators of Integrin-Mediated Alleviation for Muscular Dystrophy. Potency, µM (titrated, usually from 38.3 µM), without a hit: at the highest dose activation, most hits filed as activators. alpha7betagal myoblasts, beta-gal FDG fluorescence, 48 h. AID 624291, 2012. 0.064% of 350,000 active;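 also: potency is read from the fitted curve at half-maximal effect; 100% = response of the positive control SU9516; nearly all actives have a fitted effect of over 60% in size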
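alpha7betagal+/- myoblasts (passage 13, 250/well) treated 48 h at 37C with compounds at 1:260 dilution of DMSO stock. Lysed, then beta-galactosidase activity read as FDG fluorescence (ex 480/em 540) after 30 min, with pre-read for autofluorescence.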
S2 tox – Viability Counterscreen for Primary qHTS for Inhibitors of ATXN expression; S2 cells (HEK-293 line with an ATXN2-luciferase reporter) viability, CellTiter-Fluor protease fluorescence, 24 h; Potency, µM (top dose mostly 56.7 µM), actives largely listed as cytotoxic; 0.49% of 400,000 active; AID 651635, 2014; also: potency is read from the fitted curve at half-maximal effect; nearly all actives have a fitted effect of over 40% in size
IL1B secr inh – qHTS for Inhibitors of Inflammasome Signaling: IL-1-beta AlphaLISA Primary Screen; THP-1 LPS/ATP IL-1B secretion, AlphaLISA, 16 h; active compounds read low; activity change, % at 57.5 µM; 4.7% of 360,000 active; AID 743279, 2014; in the data active = activity change below about -50%; inconclusive = mostly about -30% to -49%; also: % is scaled to controls: 0 for no effect and ±100 for the full control effect
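Secreted IL-1B measured by AlphaLISA bead assay after 16 h compound exposure of THP-1 cells; compounds (final up to 57.5 uM) added 1 h before LPS (250 ng/mL) and ATP (1.25 mM) stimulation; lower signal means less secretion.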
ATXN2 expr inh – Primary qHTS for Inhibitors of ATXN expression; HEK-293 ATXN2-luciferase reporter, luminescence, 24 h; Potency, µM (titrated, usually from 57 µM), without a hit: top-dose activity change, negative = inhibition, actives largely listed as inhibitors; 0.72% of 360,000 active; AID 1745845, 2022; also: potency is read from the fitted curve at half-maximal effect; % is scaled to controls: 0 for no effect and ±100 for the full control effect; nearly all actives have a fitted effect of over 55% in size
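ATXN2-luciferase reporter cells (luciferase flanked by upstream and downstream ATXN2 gene portions) were treated 24 h at 37 °C with compounds at up to 57 uM. SteadyGlo luminescence gave expression; GF-AFC fluorescence gave viability.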
Starred values were filed as active, the others as inactive; [ ] = remark or other dose. Unless noted, calls follow the shape of the dose curve; as a rule, active = well fitted curve in the direction sought with a large enough effect; inconclusive = small, poorly fitted or top-dose-only effect, or another doubt; inactive = no such curve, though single readings can be large; an effect the other way counts as inactive or inconclusive.

Results for CCOc1ccc(C(=O)OCC(=O)Nc2cc(S(=O)(=O)N3CCOCC3)ccc2N2CCOCC2)cc1 ?
D3 ag: 6; DRD3 antagonist: 9; a7 integrin act: 3%; S2 tox: inactive; IL1B secr inh: -8

What do the screens show for `CC(=O)Nc1cccc(Nc2nc(-c3ccccc3F)nc3ccccc23)c1`?
D3 ag: 6; DRD3 antagonist: 2; a7 integrin act: -8%; S2 tox: inactive; IL1B secr inh: -52*; ATXN2 expr inh: -4%

What do the screens show for `COC(=O)c1cccc(OCC(O)Cn2ccnc2)c1` (stereo not given)?
D3 ag: -9; DRD3 antagonist: 9; a7 integrin act: 17%; S2 tox: inactive; IL1B secr inh: -1; ATXN2 expr inh: -1%

Results for COc1cccc(C(=O)NCC(=O)N2CCC3(CC2)NCCc2[nH]cnc23)c1 ?
D3 ag: 6; DRD3 antagonist: 1; a7 integrin act: 11µM*; S2 tox: inactive; IL1B secr inh: -9; ATXN2 expr inh: -3%

Results for O=C(Nc1nc2c(cc3c4c(cccc42)CC3)s1)c1ccccc1Cl ?
D3 ag: -1; DRD3 antagonist: -10; a7 integrin act: 2%; S2 tox: inactive; IL1B secr inh: inconclusive; ATXN2 expr inh: 26%

What do the screens show for `Cc1ccc(-c2nnc(Nc3ccccc3)c3ccccc23)cc1S(=O)(=O)NCC1CCCO1` (stereo not given)?
D3 ag: -4; DRD3 antagonist: -29; a7 integrin act: 15%[7.66 µM]; S2 tox: inactive; IL1B secr inh: -62*; ATXN2 expr inh: 23%

Results for COC(=O)c1ccc(NC(=O)c2ccc(OC(C)=O)c(OC)c2)cc1 ?
D3 ag: -6; DRD3 antagonist: -19; a7 integrin act: 7%; S2 tox: inactive; IL1B secr inh: -59*; ATXN2 expr inh: 31%

What do the screens show for `CCOC(=O)N1CCC(N2CCN(c3ccccc3)CC2)CC1`?
D3 ag: 35*; DRD3 antagonist: 8; a7 integrin act: -37%; S2 tox: inactive; IL1B secr inh: 7; ATXN2 expr inh: 6%

How did CN(C)/C=N/C(=S)Nc1ccc(Cl)cc1 do in these assays?
D3 ag: 4; DRD3 antagonist: -9; a7 integrin act: 5%; IL1B secr inh: -13; ATXN2 expr inh: 11%

Results for CCOC(=O)c1ccc2c(c1)nc(C1CCN(S(=O)(=O)c3cccs3)CC1)n2CC ?
D3 ag: 7; DRD3 antagonist: 17; a7 integrin act: -45%; S2 tox: inconclusive; IL1B secr inh: -79*; ATXN2 expr inh: inconclusive

How did C[C@H](NC(=O)C(C#N)=Cc1cccc(Br)n1)c1ccccc1 do in these assays?
ATXN2 expr inh: 22µM*

Results for N#CC1(NC(=O)Cn2ncc(Cl)c(Cl)c2=O)CCCCC1 ?
D3 ag: -1; DRD3 antagonist: 0; a7 integrin act: -18%; S2 tox: inconclusive; IL1B secr inh: -103*; ATXN2 expr inh: -8%

How did CCC1Nc2ncnc(N3CCOCC3)c2N(Cc2ccccc2)C1=O (stereo not given) do in these assays?
D3 ag: -19; DRD3 antagonist: -5; a7 integrin act: 14%; S2 tox: inactive; IL1B secr inh: 16; ATXN2 expr inh: 1%

How did O=c1c2ccccc2ncn1-c1ccc(Cl)cc1[N+](=O)[O-] do in these assays?
D3 ag: -1; DRD3 antagonist: -4; a7 integrin act: 9%; S2 tox: inactive; IL1B secr inh: -2; ATXN2 expr inh: inconclusive

How did CSc1ccc(CN2CCC(C)(Oc3ccccc3)C2)cc1 (stereo not given) do in these assays?
D3 ag: -11; DRD3 antagonist: -97*; S2 tox: inactive; IL1B secr inh: -9; ATXN2 expr inh: -17%

How did Nc1c(C(=O)NC2CC2)c2nc3ccccc3nc2n1-c1ccc2c(c1)OCO2 do in these assays?
D3 ag: 1; DRD3 antagonist: 8; a7 integrin act: 5%; S2 tox: inactive; IL1B secr inh: -51*; ATXN2 expr inh: -6%
